# Measurements as given in publication PMC4336329 (PLoS ONE, 2015).
# Screen size: about 310,000 compounds; about 14,000 (4.5%) showed an effect of 50% or more. Effects have a minus sign here. What follows is part of a selection rich in strong results, with near analogues and random picks from the rest.
# Molecular target: human ether-à-go-go-related gene (hERG) potassium channel (human, UniProt Q12809)
# Experiment: primary screen, population patch clamp on CHO cells stably expressing hERG; higher = less effect of the substance
# 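Also: peak tail current of the secondary pulse compared with the same well before compound.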
# Chain of human ether-à-go-go-related gene (hERG) potassium channel (Q12809 whole entry, looked up): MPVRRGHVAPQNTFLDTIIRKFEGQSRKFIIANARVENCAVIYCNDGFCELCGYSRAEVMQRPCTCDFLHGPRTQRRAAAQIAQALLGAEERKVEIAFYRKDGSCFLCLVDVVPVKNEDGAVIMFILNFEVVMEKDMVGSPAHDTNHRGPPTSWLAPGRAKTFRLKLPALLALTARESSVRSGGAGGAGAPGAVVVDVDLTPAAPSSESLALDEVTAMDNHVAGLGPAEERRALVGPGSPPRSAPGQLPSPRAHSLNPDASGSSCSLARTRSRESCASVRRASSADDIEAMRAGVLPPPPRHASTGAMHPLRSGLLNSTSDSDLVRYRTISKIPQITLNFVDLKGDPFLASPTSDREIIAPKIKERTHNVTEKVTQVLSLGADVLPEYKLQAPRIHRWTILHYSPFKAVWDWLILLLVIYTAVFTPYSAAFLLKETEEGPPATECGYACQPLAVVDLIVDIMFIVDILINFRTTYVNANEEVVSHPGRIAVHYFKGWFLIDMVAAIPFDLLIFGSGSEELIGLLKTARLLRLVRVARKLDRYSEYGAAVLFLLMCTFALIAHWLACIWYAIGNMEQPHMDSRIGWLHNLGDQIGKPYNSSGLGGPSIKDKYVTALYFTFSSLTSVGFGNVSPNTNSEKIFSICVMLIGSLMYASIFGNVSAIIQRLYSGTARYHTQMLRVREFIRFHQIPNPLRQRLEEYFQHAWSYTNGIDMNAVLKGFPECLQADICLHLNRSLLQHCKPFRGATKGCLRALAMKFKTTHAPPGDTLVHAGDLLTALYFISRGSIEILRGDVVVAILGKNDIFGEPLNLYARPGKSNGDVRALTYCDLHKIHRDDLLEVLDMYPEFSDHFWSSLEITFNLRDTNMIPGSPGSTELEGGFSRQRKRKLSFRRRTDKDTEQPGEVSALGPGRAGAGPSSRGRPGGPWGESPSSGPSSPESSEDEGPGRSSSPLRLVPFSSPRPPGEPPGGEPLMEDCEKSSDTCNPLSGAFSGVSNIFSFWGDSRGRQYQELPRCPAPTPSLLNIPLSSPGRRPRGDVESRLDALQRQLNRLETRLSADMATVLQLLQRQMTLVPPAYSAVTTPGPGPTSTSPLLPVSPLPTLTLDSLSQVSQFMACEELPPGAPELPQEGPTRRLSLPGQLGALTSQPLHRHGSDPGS
row,SMILES,"hERG current change (%, negative = inhibition) at 10uM [%]"
1,Cc1cc(-c2csc3ncnc(N4CCN(C)CC4)c23)cc(C)c1C,-65.2
2,Cc1cc(NC(=O)c2nn3cccnc3c2Cl)no1,6.12
3,Cc1ccccc1-c1nc(CN2CCC(C(=O)NCCC3=CCCCC3)CC2)c(C)o1,-66.7
4,CC(=O)Nc1cc(C(=O)N2CCc3ccccc3C2)ccc1Sc1ccc(C)cc1,-53.6
5,COC(=O)C(Cc1ccccc1)NC(=O)CCc1c[nH]c2ccccc12 (stereo not shown),-8.09
6,CCc1ccc(/C=c2\s/c(=C\C(=O)C(C)(C)C)[nH]c2=O)cc1,15.2
7,COC(=O)Cn1cc(C(=O)OC)c2ccccc21,-4.51
8,CC1CC(C)CN(CC(=O)NC(c2ccccc2)c2ccccc2)C1.O=C(O)C(=O)O (stereo not shown),-68.4
9,CCCCCCNC(=O)c1cc(-c2ccco2)nc2ccccc12,-11.5
10,[Cl-].c1ccc(Cc2cc[n+](Cc3ccccc3)cc2)cc1,4.13
11,COC(=O)c1sccc1Oc1ccc(F)cc1[N+](=O)[O-],1.74
12,CCCn1nnnc1SCC(=O)Nc1sc(C)c(C)c1C#N,0.801
13,CC(C)(C)SCCNC(=O)c1ccc(Cl)c(S(=O)(=O)N2CCOCC2)c1,-6.74
14,CC(=O)c1nn(-c2ccccc2)cc1C(=O)c1ccc(C)cc1,3.72
15,Cc1ccc(NC(=O)C(C)Sc2nnc(C3CC3)n2C2CC2)cc1S(=O)(=O)N1CCOCC1 (stereo not shown),-51
16,COc1ccccc1NC(=S)NNC(=O)c1c(Cl)c(C)nn1C,32.8
17,O=C(NCCO)Nc1ccc2nsnc2c1,-5.93
18,CCOc1cc(C(=O)NC2CC(C)(C)NC(C)(C)C2)cc(OCC)c1OCC,20
19,CSc1ccc(CN(C)Cc2nc3cc(C(F)(F)F)ccc3c(=O)[nH]2)cc1,12.9
20,COc1ccccc1N(CC(=O)NCc1ccccc1)C(=O)CCC(=O)Nc1cc(C)ccn1,-9.35
21,COc1cccc(C(=O)NCCSCc2ccccc2Cl)c1,-53.2
22,COc1cc(C(=O)NCCC2=CCCCC2)ccc1OC1CCN(C(C)=O)CC1,2.98

row,SMILES,"hERG current change (%, negative = inhibition) at 10uM [%]"
1,Cn1c(=O)[nH]c(=O)c2c1nc(Br)n2CCCCSc1nc2ccccc2o1,-55.6
2,COC(=O)c1ccc(Oc2c(Cl)cccc2[N+](=O)[O-])cc1,3.65
3,CCOC(=O)N1CCN(Cc2nc(N)nc(Nc3ccc(Oc4ccccc4)cc3)n2)CC1,-70.7
4,COc1ccc2c(c1)c1c(n2C(C)=O)C(OC(C)=O)=NCC1,-8.94
5,Cn1c(=O)n(C)c2cc([N+](=O)[O-])c(N3CCN(C(=O)c4ccccc4)CC3)cc21,-36.1
6,CCCCCCCNC(=O)C1(CC2CC(c3ccc(Cl)cc3)=NO2)CCN(C(=O)C2CCCC2)CC1 (stereo not shown),-55.8
7,O=C1CN(C(=O)c2cccc(F)c2)C(c2ccc(F)cc2)c2cc(F)ccc2N1 (stereo not shown),-15.4
8,O=C(COC(=O)c1ncc(Cl)c(Cl)c1Cl)NNC(=O)c1ccccc1,-1.26
9,O=C(CN1CCN(Cc2ccc3c(c2)OCO3)CC1)NCC(F)(F)F,5.34
10,c1ccc(CN2CCC(Nc3nc(-c4cccnc4)nc4ccccc34)CC2)cc1,-80.5
11,Cc1ccsc1-c1nc(C(N)=O)c2[nH]c(=O)n(-c3ccc(Cl)cc3)c2n1,1.51
12,O=C(NCCN1CCc2ccccc2C1)C1CCN(S(=O)(=O)N2CCCCC2)CC1,-53.8
13,COC(=O)c1ccc(C(=O)N2CCCC(CNC(=O)c3ccc(F)cc3)C2)cc1 (stereo not shown),-5.82
14,O=C(O)CCC(=O)c1ccc2c(c1)OCCO2,1.89
15,CCCOc1ccc(Cn2c(O)cc(=O)[nH]c2=O)cc1,14.1
16,O=c1n(Cc2ccccc2F)c2ccccc2n1Cc1ccccc1F,19.4
17,C=CCn1c(Cc2ccccc2)nc2c(cnn2-c2ccccc2)c1=O,-34.8
18,CCCCn1c(SCC(=O)NC(C)CC)nc2ccc(N3CCOCC3)cc2c1=O (stereo not shown),-12.8
19,COc1ccc(CCNC(=O)NCCc2c[nH]c3ccccc23)cc1OC,-3.31
20,CN1CCN(c2oc(-c3ccccc3)nc2S(=O)(=O)c2ccc(Br)cc2)CC1,-68.6
21,CSc1ncccc1C(=O)Nc1nccs1,-22.8
22,CCOC(=O)C1CCCN(C(=O)c2ccc3c(c2)NC(=O)C(N2CCOCC2)S3)C1 (stereo not shown),19.7

row,SMILES,"hERG current change (%, negative = inhibition) at 10uM [%]"
1,CCN1CCN(CCCOc2ccc(-c3ccccc3)cc2)CC1,-71.9
2,Cc1ccc(NC(=S)NCCc2c[nH]c3ccccc23)cc1,-1.12
3,CCOc1ccc(-c2c[n+]3c(n2-c2ccccc2)CCCCC3)cc1.[Br-],-64.7
4,CN1CCc2c(C#N)c(N3CCOCC3)nc(NCC3CCCO3)c2C1 (stereo not shown),11.5
5,O=C(COc1ccc(S(=O)(=O)N2CCCCC2)cc1)N1CCOCC1,3.54
6,CCOc1ccccc1N1CCN(c2nc(N)c(C#N)c(CC#N)c2C#N)CC1,-37.2
7,Cc1ccc2nc(N3CCN(c4ccccc4F)CC3)c(C=O)c(=O)n2c1,-70.1
8,CCN1CCN(C(=O)c2c(-c3c(Cl)cccc3Cl)noc2C)CC1,20.9
9,O=C(NC1CCCC1)c1cc2nc(-c3ccco3)cc(C(F)(F)F)n2n1,20.1
10,COc1cc(/C=C/CN2CCN(CCC(C)C)C(CCO)C2)ccc1O (stereo not shown),23
11,CC(C)Nc1oc(-c2cccc3ccccc23)nc1C#N,2.18
12,O=C(NCCN1CCOCC1)c1ccc(Cl)nc1Cl,-2.02
13,N#Cc1ccc(COC(=O)c2ccc3c(c2)OCO3)cc1,-27.4
14,O=C(CCCOc1ccccc1)Nc1ccc(Cl)cn1,-3.18
15,Cc1cc(C)cc(NC(=O)COC(=O)CC2CCCC2)c1,-0.633
16,CC(=O)NCCC(=O)Nc1cc(S(=O)(=O)N2CCOCC2)ccc1Oc1ccc(F)cc1,-30.5
17,O=C(NCCCN1CCOCC1)NC12CC3CC(CC(C3)C1)C2,1.72
18,O=C(Nc1ccc(SC(F)F)cc1)C1CC(=O)N(Cc2ccccc2)C1 (stereo not shown),-48
19,CC(C)(CNC(=O)c1ccc(Cl)c(S(=O)(=O)N2CCc3ccccc3C2)c1)N1CCOCC1,-50.3
20,C=CCOC(=O)C1=C[C@H](c2ccc(C(F)(F)F)cc2)[C@@H](CCCO)[C@H](OCC)O1,-16.3
21,NS(=O)(=O)c1ccc(CNC(=S)NCc2ccc(F)cc2)cc1,9.61
22,N#CCc1nn(-c2ccccc2)c(N)c1C#N,5.46

row,SMILES,"hERG current change (%, negative = inhibition) at 10uM [%]"
1,Cc1ccc(OCCCCCN2CCOCC2)cc1,4.39
2,O=C(c1ccc2c(c1)OCO2)C1CCCN(Cc2ccc3cccc(F)c3n2)C1 (stereo not shown),-87
3,Cc1c(N2C(=O)/C(=C\C3CC=CCC3)SC2=S)c(=O)n(-c2ccccc2)n1C (stereo not shown),-6.68
4,NC(=O)C1CCN(c2oc(-c3ccc(F)cc3)nc2S(=O)(=O)c2ccccc2)CC1,-17.4
5,COc1cccc(CNC(=O)CCC2CCCN(C3CCOCC3)C2)c1 (stereo not shown),-0.768
6,CCN1CCc2c(OCC(=O)N3CCCCC3)cccc2C1=O,5.33
7,COCCN(CCOC)C(=O)C1CCN(c2ccc(S(=O)(=O)N3CCOCC3)cc2[N+](=O)[O-])CC1,-35.5
8,CCCCn1c(CN2CCN(C(=O)OCC)CC2)nc2c1c(=O)[nH]c(=O)n2C,6.72
9,CCOCCn1c(CN2CCN(c3ccc(OC)cc3)CC2)nc2c1c(=O)n(C)c(=O)n2C,-41.2
10,COc1cc(C)c(C(=O)Oc2cc(C)c(C(=O)O)c(O)c2)c(O)c1,11.5
11,CCCCCCCNC(=O)C1(CC2CC(c3cccc(Br)c3)=NO2)CCN(C(=O)C2(C)CC2)CC1 (stereo not shown),-26
12,Br.Clc1ccc(C2=CSC3=NCCN23)cc1Cl,-48.2
13,COc1ccc(C(=O)CSc2nnc(CNc3ccc(C)cc3C)n2Cc2ccco2)cc1,6.88
14,O=C(Cc1csc(NC(=O)c2ccc(F)cc2)n1)NO,-3.56
15,COc1ccc2[nH]c3c(N4CCN(Cc5ccc6c(c5)OCO6)CC4)ncnc3c2c1,-18.8
16,CC1CCCCN1C(=O)CSc1nc2ccccc2[nH]1 (stereo not shown),25.8
17,CCN1CCN(CCCNC(=O)c2ccccc2NC(=O)C2=C(C)OCCS2)CC1,1.11
18,O=C(Oc1cccc([N+](=O)[O-])c1)N1CCCCC1,-0.619
19,CN(C(=S)Nc1ccc(Oc2ccccc2)cc1)c1ccc(O)cc1,-6.93
20,COc1ccc(N2CCN(c3nc4c(c(=O)n(C)c(=O)n4C)n3CCCc3ccccc3)CC2)cc1,13.4
21,COc1ccc(CC(=O)Nc2c3c(nn2-c2cccc(C)c2C)CS(=O)(=O)C3)cc1,-24.5
22,CCC(CC)c1nnc(NC(=O)c2cc(-c3ccccc3)nc3ccccc23)s1,9.31
